Data: PubChem BioAssay AID1259312 (Keith Lab, Institute of Cancer Science, University of …, 2017)
About 200 (4.4%) of roughly 4,500 compounds were called active. This excerpt belongs to a sample that is enriched for actives. A number with no mark means an inactive call.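 Rule for the calls: active = cell survival measured by absorbance rises more than 2.5-fold over infected cells without compound; inactive = the rest.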

Test: survival after telomere uncapping, modulators, primary screen, cell-based (AID 1259312);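 note: virus expresses mutant telomerase RNA that uncaps telomeres and kills cells; compound added 2 days after infection so exposure lasts 3 days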
Details: HCT116 + Ad-hTR-mut, MTT, 5 d; at 10 µM, hits give high values

SMILES	fold change
CC(C)(C)c1cc(Cl)cc(Cc2cc(C(C)(C)C)c(O)c(C(C)(C)C)c2)c1O	-1.42
COC(=O)CCC(C)C1CCC2C3C(C[C@H](O)C12C)C1(C)CC[C@@H](O)CC1C[C@H]3O (some centres not stated)	4.26 (active)
NC(=O)c1cc2ccccc2o1	2.76 (active)
c1ccc(-n2nnnc2SCSc2nnnn2-c2ccccc2)cc1	3.7 (active)
CC(C)(C)c1[nH]nc2c1C(c1ccc(F)cc1)C(C#N)=C(N)O2 (configuration not stated)	1.28
CC1CCCN(c2nc3ccccn3c(=O)c2C=O)C1 (configuration not stated)	-1.15
O=S(=O)(Nc1ccncc1)c1ccc(Cl)cc1	-1.23
O=S(=O)(Nc1cc(Cl)c(Cl)cc1Cl)c1ccc(Cl)cc1	3.01 (active)
Cc1cc(C)n(-c2nc(N3CCOCC3)nc(N3CCOCC3)n2)n1	1.04
COCCNS(=O)(=O)c1ccccc1	-1.41
CC1(C)CCC[C@@]2(C)C1CCC1(C)OC(=O)CC12 (some centres not stated)	-3.56
CCOC(=O)CN(C1=NS(=O)(=O)c2ccccc21)c1ccccc1	1.02
CCNC(=S)Nc1ccc(Br)cc1	-2.77
S=c1[nH]nc(CCc2ccccc2)n1Cc1ccccc1	1.25
O=[N+]([O-])c1ccc(N=Cc2cc(Br)cc(Br)c2O)cc1	active
O=c1ccc(=O)n2n1Cc1ccccc1C2	3.52 (active)
O=c1oc(-c2cccs2)nc2cc([N+](=O)[O-])ccc12	1.07
CC(=O)Nc1nonc1NC(=O)C(F)(F)F	-1.07
O=c1[nH]snc1N1CCOCC1	-1.16
O=[N+]([O-])c1ccc2c(c1)oc1ccc(S(=O)(=O)N3CCCC3)cc12	1.12
CC1CCCN(S(=O)(=O)c2ccc(Br)cc2)C1 (configuration not stated)	1.44
OC(c1nc2ccccc2[nH]1)C(O)c1nc2ccccc2[nH]1 (configuration not stated)	3.31 (active)

SMILES	fold change
Cc1ccc(-c2c(C#N)c(N)nc3c2CCCC3)c(C)c1	1.09
CCOC(=O)Cc1csc(N)n1	1.75
COC1OC(C)C(OCc2ccccc2)C(O)C1O (configuration not stated)	1.93
O=C(NC1CCCCCC1)C1CC1	-2.47
O=C(c1ccc(COc2ccc(Cl)cc2Cl)o1)n1cc(Br)cn1	-1.16
O=C1C2C3c4ccccc4C(c4ccccc43)C2C(=O)N1c1ccc2ccccc2c1 (configuration not stated)	3.16 (active)
O=S(=O)(NCc1ccc2c(c1)OCO2)c1ccc2ccccc2c1	-1.07
CN(CCCN1c2ccccc2CCc2ccccc21)c1nc(-c2ccc(F)cc2)cs1	-1.32
COc1ccc(-c2nc(-c3cccnc3)no2)cc1	-1.74
Cc1ccc2[nH]c3nc4ccccc4nc3c2c1	-1.34
CCOC(=O)C(C(C)=O)C(C(C)=O)C(=O)OCC (configuration not stated)	1.67
Cc1ccc2c(c1)-c1c(ssc1=S)C(C)(C)N2	2.39
COc1cc(CSC(=N)N)c([N+](=O)[O-])cc1OC	-1.68
CC(C)NC(=O)C(=O)NC1CC(C)(C)NC(C)(C)C1	-2.38
C1=NC(Cc2cccc3ccccc23)NC1 (configuration not stated)	4.23 (active)
O=C(O)/C=C/C(=O)NC1CCCCC1	3.98 (active)
C#CCN1C(=O)S/C(=C\c2ccc(N3CCCC3)cc2)C1=O	-1.24
CCCSc1nnc(-c2ccc(Cl)cc2Cl)o1	2.03
O=[N+]([O-])c1cc(Cl)c2cccnc2c1O	2
CC(C)(C)NC(=O)Nc1cccnc1Cl	-1.98
O=S(=O)(Nc1cc(Cl)cc(Cl)c1)c1ccc(Cl)cc1	4.93 (active)
CCOC(=O)c1cnn2cc(-c3[nH]ncc3[N+](=O)[O-])cnc12	-1.64

SMILES	fold change
N#Cc1c(N)nc2c(c1-c1ccc(Cl)cc1Cl)CCCCC2	4.06 (active)
Clc1ccc(-c2nnc(SCc3nc(-c4ccccc4)no3)o2)cc1	-1.07
CC1(C)O[C@@H]2[C@H](O1)[C@@H](CO)O[C@H]2n1cnc2c(N)ncnc21	-1.14
CS(=O)(=O)Nc1ccc(F)cc1F	-1.21
Cc1cc(C)cc(OCC(=O)N=Nc2c(O)[nH]c3ccccc23)c1	inactive
CC(C)NC(=O)CC(=O)NN=C1CCCC1	1.85
OC1CCC2Cc3ccccc3N=C12 (configuration not stated)	-1.24
O=C(O)/C=C/C(=O)NC1CCCCNC1=O (configuration not stated)	-1.55
Cc1cc(C(F)(F)F)nn1CC(N)=O	3.13 (active)
COc1cc2c(Cc3c4c5c(cc(OC)c(OC)c5c5c(OC)c(OC)ccc35)CCN4C)c3c4c(cc(OC)c(OC)c4c2cc1OC)CCN3C	-1.39
CCOC(=O)c1c(NC(=O)CCl)sc2c1CCN(C(=O)OCC)C2	-1.2
OCc1ccccc1O[C@@H]1O[C@H](CO)[C@@H](O)[C@H](O)[C@H]1O	1.37
S=c1nc(-c2ccccc2Cl)[nH][nH]1	-1.2
Clc1nc2ccccc2nc1-c1ccccc1	-1.36
O=C1CCCN1c1ccc(NS(=O)(=O)N2CCCCC2)cc1	-1.3
O=c1cc(-c2ccc(O)c(O)c2)oc2cc(OC3OC(CO)C(O)C(O)C3O)cc(O)c12 (configuration not stated)	-1.76
CCN(C(=O)c1cccs1)C1CCCCC1	-1.05
Nc1ccc(N2CCCC2)c(C(F)(F)F)c1	1.69
CC(=O)Nc1sc2c(c1C(N)=O)CCCC2	-1.98
O=[N+]([O-])c1c(Sc2nnnn2C2CCCCC2)ncnc1Sc1nnnn1C1CCCCC1	1.21
O=[N+]([O-])c1cccc(N2Cc3ccccc3C2)c1	-1.27
O=c1c2ccccc2c2nc3c(c(-c4ccccc4)c12)c(=O)c1ccccc13	-1.07

SMILES	fold change
Oc1c(Br)cc(Br)cc1C=Nc1ccc(F)cc1	inactive
CN(C)c1ccc(/C=C2/SC(=S)NC2=O)cc1	2.2
CCOC(=O)c1c(NC(=O)C(F)(F)F)sc2c1CCN(C(=O)OCC)C2	1.21
COc1ccc(S(=O)(=O)N2CCCc3ccccc32)cc1	-1.9
COc1cc2c(cc1OC)CC1(C2)c2ccccc2CN1C	-1.34
Cc1cc(C)nc(Nc2ccc(N3CCOCC3)cc2)n1	-1.54
O=S(=O)(c1ccc(Cl)cc1)N1CCCc2ccccc21	1.97
O=C(O)C1CCCN1S(=O)(=O)c1cc(Cl)ccc1Cl (configuration not stated)	-1.09
CN1CCC2(CC1)C(C#N)=C(O)NC1=C2C(=O)CC(C)(C)C1	-1.33
COc1ccc(OC)c(NS(=O)(=O)c2cc(Cl)ccc2Cl)c1	1.1
CN(C)C(=O)CSc1nnc(N)s1	3.85 (active)
N#Cc1c(N)nc2c(c1-c1cccc(Br)c1)CCCCCC2	-1.03
N#CCS/C(SCC(=O)c1ccc(Br)cc1)=C(/C#N)C(=O)c1ccc(Br)cc1	1.41
Cc1cccc2c1N(C(=O)c1ccc(-c3ccccc3)cc1)C(C)(C)c1ssc(=S)c1-2	-1.16
COc1ccc(C2Oc3ccccc3C3CC(c4ccccc4)=NN32)cc1 (configuration not stated)	-1.84
O=S(=O)(c1ccccc1)N1CCN(c2ccccc2)CC1	-1.03
C#CCn1cc(/C=C2/SC(=NC)N(C)C2=O)c2ccccc21	-1.74
O=S(=O)(NCC1CCCO1)c1ccccc1 (configuration not stated)	-1.72
COCCCN1C(=O)/C(=C/c2cccs2)SC1=S	-1.09
CSc1nnnn1-c1ccccc1	-1.25
COc1ccc(-c2cc(=O)c3ccc(O)cc3o2)cc1	-1.7
COc1cc2c(cc1N)OCO2	-1.08

SMILES	fold change
N#CC1=C(N)C(C#N)=c2s/c(=C/c3cccc(F)c3)c(=O)n2C1c1cccc(F)c1 (configuration not stated)	3.89 (active)
O=C1C=CC(=C(c2ccc(O)c(O)c2)c2ccccc2S(=O)(=O)O)C=C1O	1.05
S=c1[nH]nc(COc2ccccc2)n1-c1ccccc1	1.72
CC1(C)[C@H]2CCC1(CS(=O)(=O)N(C1CCCCC1)C1CCCCC1)C(O)C2 (some centres not stated)	-1.17
Cc1[nH]nc2c1C1(CCCCC1)C(C#N)=C(N)O2	-1.09
Cc1cc(C)n2[nH]c(=O)c([N+](=O)[O-])c2n1	1.66
O=C1CN(C(=O)Cn2c(=O)oc3ccccc32)c2ccccc2N1	-1.03
COc1ccc(C2C3=C(Nc4ncnn42)c2ccccc2CC3)cc1OC (configuration not stated)	inactive
CCCCc1ccc(-c2c(C#N)c(N)nc3c2CCCCCC3)s1	-4.8
O=C1Nc2ccccc2/C1=N\N1C(=O)C2C=CC=CC2C1=O (configuration not stated)	inactive
C=CC[C@H]1CC=C[C@H](CC=C)N1C(C)=O	-1.11
CC(=O)OC1CCC2(C)C(=CCC3C2CCC2(C)C3CC3OC32[C@H](C)OC(C)=O)C1 (some centres not stated)	4.11 (active)
Cc1cccc(N2CCC(N=CN3CCOCC3)=N2)c1	2.57 (active)
c1ccc2c(c1)[nH]c1nc3nnnn3nc12	active
Nc1cc2ccccc2cc1N	-1.17
O=C1NC(=O)/C(=C/c2ccc(-c3ccc(Br)c(Cl)c3)o2)N1	-1.16
C(=C/c1ccccc1)/CN1CCN(Cn2nnc3ccccc32)CC1	-1.33
N#CC1(C#N)C(c2c(F)cccc2Cl)[C@@H](C(=O)c2ccc(F)cc2)N2c3ccccc3C=C[C@@H]21 (some centres not stated)	3.43 (active)
N#Cc1c(C(F)(F)F)cc(-c2cccs2)oc1=S	-2.59
